SMILES strings stand for the structures. Compounds without any hit were thinned out: in the full panel of roughly 83,000, 20% have a hit.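 In brief: 96-well plates, 48 h treatment, single concentration, percent growth endpoint.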 Unmarked numbers belong to inactive results. Active and inactive are the calls of the source. The calls were made as follows: active = growth percent below 10; inactive = the rest.

The assay deals with HL-60(TB) leukemia. Nature of the assay: NCI-60 one-dose screen, 48 h (100 = growth as untreated, 0 = no growth, -100 = all killed). The following applies: 10 µM unless noted.
Regarding `COc1ccc(/C=C2\SC(=Nc3ccccc3)NC2=O)cc1`, the growth is -70.8% (active).
For the compound `CC(C)n1c(NCCc2ccc(O)c(O)c2)nc2c1c(=O)n(C)c(=O)n2C`, the growth is 99.3%.
Next, `NNc1ncnc2cccc(Cl)c12`: 99.9%; `CCCCC[C@H]1C/C=C2/C(=O)C(Cl)=C[C@@H]2C/C=C\CCCC(=O)O[C@@H](CCCCC)C/C=C2/C(=O)C(Cl)=C[C@@H]2C/C=C\CCCC(=O)O1`: -19.1% (active).
Next, `CC(C)(O)c1cn(CCCCN2C(=O)C(=O)c3ccccc32)nn1`: 97.8%; `CCOc1ccc(/C=C/C=N/NC(N)=S)cc1`: 42%; `CN(C)CC1=NC2SC=C(c3ccccc3)C2C(=O)N1CC#N` (centres undefined): 86.1%.
On to `CCCS(=O)(=O)c1nc(NC2CC2)cc(-c2ccc3c(ccn3C3CC(C)(C)NC(C)(C)C3)c2)n1`, for which the growth is -61.7% (active).
As to `COc1cccc2c1C(=O)c1c(O)c3c(c(O)c1C2=O)C[C@@](O)(C(=O)CO)C[C@@H]3O[C@H]1C[C@H](N)[C@@H](O)[C@H](C)O1`, the growth was 3.13% (active).
With `CN1C(=O)/C(=C/c2ccc(C(=O)Nc3ncc(Cc4ccc(F)cc4)s3)cc2)SC1=S`, the growth is 37.6%.
`CCCCCCCCCCCC[N+](C)(C)Cc1ccccc1`: the growth is -52.6% (active).
As to `O=C(Nc1ccc(Cl)cc1F)c1cc(Br)ccc1O`, the growth is -39.8% (active).
Regarding `O=C1c2[nH]cc(CN[C@@H]3CCCN3)c2C(=O)c2c1c(O)c1ccccc1c2O`, the growth was -73% (active).
To `O=C(CSc1nc2ccc([N+](=O)[O-])cc2[nH]1)Nc1ccc(Br)cc1` belongs 39.4%.

The values are drawn from PubChem BioAssay (NCI).
